Entries with a potency or affinity are not part of this list.
Test system: Klebsiella pneumoniae
Conditions: Concentration 32 ug.mL-1;; ASSAY_TEST Inhibition of Bacterial Growth; detection method Absorption (OD600); MEDIA CAMHB; plate type 384well; NBS; CORNING #3640; time 18 hr

Compound	Inhibition [%]
CCN(C(=O)CSc1nnc2c3cc(-c4ccc(OC)cc4)nn3ccn12)c1ccccc1	4.95
COc1ccc(NC(=O)c2ccc3nn(CC(=O)N4CCN(c5ccccc5)CC4)c(=O)n3c2)cc1	0.73
COc1ccc(N2CCN(C(=O)Cn3nc4c(Oc5ccc(C)cc5)nccn4c3=O)CC2)cc1	7.21
CC1CCCN(c2nccn3c(=O)n(CC(=O)Nc4ccc(Br)cc4F)nc23)C1 (centres undefined)	5.81
Cc1cc(C)cc(N(Cc2cccc(F)c2)S(=O)(=O)c2cccn3c(C)nnc23)c1	2.61
Cc1cc(C)cc(NC(=O)Cn2nc3c4cc(-c5ccc(Cl)cc5)nn4ccn3c2=O)c1	7.37
O=C(CSc1nnc2c(=O)n(-c3ccc(F)cc3)ccn12)N1CCN(c2ccccc2F)CC1	-3.8
CCc1ccc(N(Cc2ccc(C)cc2)S(=O)(=O)c2cccn3c(C)nnc23)cc1	3.2
CCCc1nnc2c(=O)n(CC(=O)Nc3ccc(Br)cc3)c3ccccc3n12	14.09
COc1ccccc1Cn1c(=O)c2sccc2n2c(=O)n(Cc3c(F)cccc3Cl)nc12	8.3
O=c1n(Cc2nc(-c3ccc4c(c3)OCO4)no2)nc2ccc(-c3ccccc3)nn12	-1.48
CCc1nnc2c(SCC(=O)NCc3ccccc3Cl)nc3ccccc3n12	8.04
COc1cccc(Sc2nc3ccccc3n3c(=O)n(CC(=O)N4CCCc5ccccc54)nc23)c1	2.78
CCOc1ccc(-n2ccn3c(SCC(=O)Nc4ccc(F)cc4F)nnc3c2=O)cc1	15.47

From ChEMBL document CHEMBL4513146, “CO-ADD screening of Karazin Kharkiv National University (Ukraine) compounds”
